TEAD-YAP block: TEAD-YAP interaction inhibition. HEK-TIYL cells, TEAD-Gal4/YAP UAS-luciferase luminescence. inhibition, % at 9.12 µM. 640,000 compounds, 1.4% hits. AID 1259422; in the data active = inhibition above about 32%;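 note: 0% = median of test compound wells and 100% = reference inhibitor wells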
FBW7 activator: activators of human E3 ligase FBW7. AlphaScreen FBW7–phospho-cyclin E peptide binding, activator screen. normalized activity (activation), % at 26.1 µM. 650,000 compounds, 0.13% hits; in the data active = normalized activity above about 1.9%;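 note: purified mutant Fbw7 with reduced substrate affinity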
GPR151 ag: activators of human GPR151. PathHunter beta-arrestin GPR151 cells, luminescence. activation, % at 11.2 µM. 650,000 compounds, 1% hits; in the data active = activation above about 4.9%;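 note: 0% = median of compound wells and 100% = cells with positive control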
Target sequence (Q8TDV0 whole entry, looked up): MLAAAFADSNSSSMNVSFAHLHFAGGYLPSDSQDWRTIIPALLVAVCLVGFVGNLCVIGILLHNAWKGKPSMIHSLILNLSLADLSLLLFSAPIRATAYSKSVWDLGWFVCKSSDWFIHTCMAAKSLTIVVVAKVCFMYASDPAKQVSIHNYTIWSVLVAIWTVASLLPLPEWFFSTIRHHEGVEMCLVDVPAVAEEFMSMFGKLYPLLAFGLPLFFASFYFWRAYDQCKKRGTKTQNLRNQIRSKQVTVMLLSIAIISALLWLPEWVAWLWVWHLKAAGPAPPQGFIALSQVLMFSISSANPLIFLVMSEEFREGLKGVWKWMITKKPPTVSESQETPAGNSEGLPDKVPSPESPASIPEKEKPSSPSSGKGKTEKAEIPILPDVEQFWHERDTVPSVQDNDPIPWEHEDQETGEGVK
MITF inh: blocks human microphthalmia-associated transcription factor. 650,000 compounds, 0.91% hits. inhibition, % at 2.6 µM. AID 1259374. O75030. AlphaScreen MITF homodimerization, bead proximity signal; in the data active = inhibition above about 50%;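 note: 0% = vehicle wells with protein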
Active calls of the source: *. An excerpt weighted towards active compounds, which were near 3.5% of everything screened.

SMILES	TEAD-YAP block	FBW7 activator	GPR151 ag	MITF inh
CSc1ccc(C2C(C#N)=C(N)N(N(C)C)C3=C2C(=O)CCC3)cc1 (configuration not stated)	2	0	0	-9
COC(=O)c1c(C)oc2c1cc(NS(=O)(=O)c1ccccc1)c1ccccc12	4	0	2	0
COc1ccc(/C=N/NC(=O)c2cc(O)c(O)c(O)c2)cc1Cn1cnc([N+](=O)[O-])n1	5	0	-1	97*
CSc1ccccc1NC(=O)CN(c1cccc([N+](=O)[O-])c1)S(C)(=O)=O	-1	0	0	19
COc1cccc(CC2(CO)CCCN(Cc3c(C)nc4sccn34)C2)c1 (configuration not stated)	41*	0	0	22
O=[N+]([O-])c1ccc2ncnc(N3CCN(Cc4ccccc4)CC3)c2c1	9	1	-1	16
CC(=O)c1c(C)[nH]c(C(=O)COC(=O)c2c(C)nn(-c3ccccc3)c2C)c1C	49*	0	3	22
Oc1cccc2ccc(/C=C/c3ccc4c(c3)OCO4)nc12	80*	0	-5	6
CC1CC(C)CN(c2ncnc(N)c2[N+](=O)[O-])C1 (configuration not stated)	62*	0	2	12
Brc1cccc(-c2nc(-c3ccccn3)no2)c1	73*	0	-9	-23
O=C(COc1ccc(Oc2ccccc2)cc1)NCc1cn2ccccc2n1	55*	0	-1	14
Cc1onc(-c2ccccc2)c1C(=O)N1CCN(c2ccc([N+](=O)[O-])cc2Cl)CC1	3	0	-1	2
COc1cccc(/C=N/NC(=O)c2cc(Br)ccc2OC(C)C)c1O	78*	0	-2	14
Cc1cc(C)nc(Sc2ccc(OC(C)C)cc2)n1	-4	0	0	9
CCN(CC)C(=O)C1CCCN(c2nccc(Nc3cc(OC)c(OC)c(OC)c3)n2)C1 (configuration not stated)	-9	0	-1	20
O=C(CN1CCCC(c2ncncc2-c2ccncc2)C1)N1CCc2ccccc21 (configuration not stated)	-2	0	0	18
Cc1cc(C(=O)CSc2nc3ccccc3[nH]2)c(C)n1C1CC1	-71	0	-1	7
CCOC(=O)C1=C(C)NC(SC)=C(C#N)C1CC(C)C (configuration not stated)	38*	0	0	2
Oc1ccc(CCNc2nc(NCc3cccnc3)nc3c2ncn3-c2ccccc2)cc1	54*	0	-2	10
Cc1ccc(NS(=O)(=O)c2ccc(F)cc2)cc1C	-13	0	-1	-3
Cc1cccc2cc(CN(CCc3ccccc3)C(=O)c3ccncc3)c3nnnn3c12	-2	1	-1	12
CC(C)OCCCNC(=O)c1ccc(CN2CCc3ccccc3C2)cc1	11	2.0*	0	15
COc1ccccc1/C=N/NC(=O)CSc1cccc2cccnc12	-2	0	0	12
Fc1ccc(C(c2nnnn2Cc2ccco2)N2CCN(C3CCCCC3)CC2)cc1 (configuration not stated)	-6	0	1	-3
CCN1CCN(c2nc(Cc3ccccc3)nc3sc4c(c23)CCCC4)CC1	-6	0	2	17
SMILES	TEAD-YAP block	FBW7 activator	GPR151 ag	MITF inh
CCOC(=O)c1c(NC(=O)CSc2cn(C)c3ccccc23)sc2c1CCCCC2	-10	0	0	9
CC(=O)CSc1ccc(-c2nc3cc(C)c(C)cc3[nH]2)cn1	81*	0	-1	-5
CCC(=O)Nc1cc(C2CC2)nn1-c1nc(-c2ccccc2)cc(=O)[nH]1	15	2.2*	-1	-2
Cc1ccc2c(CC(=O)Nc3sc4c(c3C(N)=O)CCCC4)coc2c1	-5	0	-1	-8
OCCNc1nccn2c(-c3ccccc3CO)cnc12	-4	2.1*	0	3
Cc1cc(Nc2nccc(-c3cc(C#N)cc(N4CCOCC4)c3)n2)ccc1N1CCOCC1	-1	0	0	-5
O=C(Nc1ccc(N2CCCC2)cc1)c1cc([N+](=O)[O-])ccc1N1CCOCC1	-10	0	2	8
COc1ccc(Nc2c(-c3ccccc3)c(=O)c2=O)cc1	60*	0	1	-2
CC(=O)Oc1ccc(C(=O)Nc2ccc3ccccc3c2)cc1	36*	0	-1	-17
COc1cc(/C=C2/C(=O)NC(=O)N(c3cccc(C)c3)C2=O)cc(Cl)c1O	-4	0	0	-4
CCC(C)Nc1ncnc2c1cnn2-c1ccc(Cl)cc1 (configuration not stated)	37*	0	-1	-2
CC1CN(CC(O)COc2ccc(Cl)cc2)CC(C)O1 (configuration not stated)	-4	0	-1	-11
COc1ccc(/C=C/C(=O)Nc2cc([N+](=O)[O-])ccc2F)cc1OC	3	0	0	8
COc1cccc(/C=N/NC(=O)c2cc(C(C)C)[nH]n2)c1O	49*	0	0	16
Oc1ccc(/C=N/NC(=S)Nc2cccnc2)c(O)c1	4	-1	0	119*
O=C(/C=C/c1cccs1)N1CCc2ccccc21	70*	0	-6	18
COc1ccc(OCC2c3cc(OC)c(OC)cc3CCN2C(=O)C(C)(C)C)cc1 (configuration not stated)	6	0	0	18
CC(C)C(NC(=O)CN(c1ccc(Br)cc1)S(C)(=O)=O)C(C)C	3	0	1	3
COc1ccc(-c2nnc(Sc3ccc([N+](=O)[O-])cn3)n2-c2ccccc2)cc1OC	55*	0	-2	15
CN(c1ncnc(N)c1[N+](=O)[O-])C1CCCCC1	54*	0	0	4
COc1cc2[nH]c(=S)n(C3CC3)c(=O)c2cc1OC	19	0	1	10
CCOC(=O)c1scc2c1OCCO2	-7	0	0	-9
CC1CCN(CCCC(=O)c2ccc(F)cc2)CC1	7	0	0	10
CC(C)n1cnc2c(NCc3nc4ccccc4[nH]3)nc(-c3ccc(C(=O)N4CCN(C)CC4)cc3)nc21	65*	0	-1	7
O=C(CSc1nnnn1-c1ccc(F)cc1)NCCc1ccccc1	7	0	-1	20
SMILES	TEAD-YAP block	FBW7 activator	GPR151 ag	MITF inh
CCCc1nnc(SCC(=O)N2c3ccccc3CC2C)n1Cc1ccco1 (configuration not stated)	8	0	-1	-4
Cc1ccc(S(=O)(=O)N2C(=O)CCC2c2nc(-c3ccccn3)no2)cc1 (configuration not stated)	39*	0	0	5
Cn1c(=O)cc(NCCCn2ccnc2)n(Cc2ccccc2)c1=O	-4	0	2	-2
COc1cc(C(=O)/C=C/c2ccc(F)cc2)ccc1O	66*	0	0	-14
O=C(Nc1cc(C(F)(F)F)cc(Cl)n1)C1COc2ccccc2O1 (configuration not stated)	9	1.9*	-1	13
CN(C)c1ccc(C2OCC3(CO2)COC(c2ccc(N(C)C)cc2)OC3)cc1 (configuration not stated)	-4	0	1	4
Cc1nnc(SCc2cnc(-c3ccc(C(C)C)cc3)s2)n1C	58*	0	1	9

Bioassay records (PubChem BioAssay)
